Source: PubChem BioAssay (Tox21)
A number with no mark means an inactive call. Results filed as inconclusive are left out. Where a call stands in place of a potency, no number is given. Calls of active or inactive are those of the source. Unless noted, calls follow the shape of the dose curve; as a rule, active = well fitted curve in the direction sought with a large enough effect in the repeat runs; inconclusive = weak or mixed curves; inactive = no such curve, though single readings can be large; an effect the other way counts as inactive or inconclusive.

Key:
[1] = qHTS assay to identify small molecule agonists of the sonic hedgehog signaling (Shh) pathway (AID 1259368; calls by dose curve;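 also: NIH/3T3-derived 3T3Gli1-Luc cells carrying a stable Gli1-driven firefly luciferase reporter; series mostly up to about 92 µM; nearly all actives have a fitted effect of over 15% in size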)
How it was run: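 A Gli1 transcriptional response element controlled firefly luciferase in 3T3Gli1-Luc cells. Compounds and a positive control were added 4 hr after plating, and cells were incubated a further 24 hr at 37 C before luminescence detection.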

[2] = molecular target: Estrogen receptor beta (Homo sapiens) (UniProt Q92731); assay: qHTS assay to identify small molecule agonists of the estrogen receptor beta (ER-beta) signaling pathway (AID 1259377; active = well fitted activation curve with a large enough effect in the signal ratio in the repeat runs, not every such curve was filed as active; the % refers to the signal ratio)
How it was run: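 HEK293T ER-beta-UAS-bla; 2% charcoal-stripped FBS; cells pre-incubated 6 hr, compound 16 hr, 37C/5% CO2; LiveBLAzer B/G FRET substrate 2 h RT; fluorescence intensity read.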

[3] = molecular target: Estrogen receptor beta (Homo sapiens) (UniProt Q92731); assay: qHTS assay to identify small molecule antagonists of the estrogen receptor beta (ER-beta) signaling pathway (AID 1259378; active = well fitted inhibition curve with a large enough effect in the signal ratio in the repeat runs, not every such curve was filed as active; the % refers to the signal ratio; also: potency is read from the fitted curve at half-maximal effect)
How it was run: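 Antagonist mode: compounds added to beta-lactamase reporter HEK293T ER-beta-UAS cells stimulated with E2 (1nM final), 16 hr at 37C. LiveBLAzer B/G FRET substrate, 2 hours room temperature, fluorescence read-out.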

[4] = qHTS assay to identify small molecule agonists of the androgen receptor (AR) signaling pathway in the presence of an antagonist - cell viability counter screen (AID 1259379);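 also: MDA-kb2 human breast cancer cells carrying an MMTV luciferase reporter; series mostly up to about 92 µM; nearly all actives have a fitted effect of over 25% in size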
How it was run: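 Seed MDA-kb2 at 3,000 cells/well; incubate 5 hr, 37C, 0% CO2. Add nilutamide to 3.0uM final, then pin compounds at 15 concentrations. Incubate 16 hr. Add CellTiter-Fluor at 15 hr, read fluorescence after 1 hr.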

[5] = qHTS assay to identify small molecule agonists of the estrogen receptor beta (ER-beta) signaling pathway - cell viability counter screen (AID 1259380); also: nearly all actives have a fitted effect of over 30% in size; also: potency is read from the fitted curve at half-maximal effect
How it was run: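 CellTiter-Glo read, 30 min RT, same wells as bla assay; cells ER-beta-UAS-bla HEK293T; 16 hr compound, 37C; medium 2% charcoal-stripped FBS.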

[6] = qHTS assay to identify small molecule agonists of the estrogen receptor alpha (ER-alpha) signaling pathway in the presence of an antagonist - cell viability counter screen (AID 1259386);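 also: series mostly up to about 92 µM; cells exposed to compounds for 22 h at 37 °C before the viability read; nearly all actives have a fitted effect of over 30% in size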
How it was run: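 Viability counter screen using VM7Luc4E2 (full-length ER-alpha, four ERE-luciferase). The cells were treated with compounds alongside ICI-182,780 10.0nM for 22hr, and live-cell protease fluorescence was quantified with CellTiter-Fluor.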

[7] = molecular target: Progesterone receptor (Homo sapiens) (UniProt P06401); assay: qHTS assay to identify small molecule agonists of the progesterone receptor (PR) signaling pathway (AID 1346784; calls by dose curve; also: nearly all actives have a fitted effect of over 30% in size)
How it was run: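 Beta-lactamase reporter read-out: after 16 hr compound treatment at 37C and a further 2 hr at room temperature with LiveBLAzer B/G FRET substrate, fluorescence was measured in PR-UAS-bla HEK 293T cells grown in 2% charcoal-stripped serum.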

[8] = molecular target: Progesterone receptor (Homo sapiens) (UniProt P06401); assay: qHTS assay to identify small molecule antagonists of the progesterone receptor (PR) signaling pathway (AID 1346795; active = well fitted inhibition curve with a large enough effect in the signal ratio in the repeat runs, not every such curve was filed as active; the % refers to the signal ratio)
How it was run: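 Read-out is fluorescence from the LiveBLAzer B/G FRET substrate, cleaved by a UAS-controlled beta-lactamase in PR-UAS-bla HEK293T cells after 16 hr exposure to compound plus 1 nM promegestone (final), followed by 2 hr at room temperature.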

[9] = qHTS assay to identify small molecule antagonists of the progesterone receptor (PR) signaling pathway - cell viability counter screen (AID 1346798);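 also: HEK293T PR-UAS-bla cells stimulated with the agonist R5020; series mostly up to about 92 µM; nearly all actives have a fitted effect of over 50% in size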
How it was run: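 HEK293T PR-UAS-bla, 2% charcoal-stripped FBS; 4 hr pre-plate; cpd + R5020, 16 h 37C; LiveBLAzer read first; then CellTiter-Glo 30 min RT, luminescence.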

[10] = qHTS assay to identify small molecule agonists of the progesterone receptor (PR) signaling pathway - cell viability counter screen (AID 1346799; calls by dose curve; also: nearly all actives have a fitted effect of over 45% in size)
How it was run: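 Luminescence from CellTiter-Glo, added after the beta-lactamase FRET read in the same wells, gave cytotoxicity in PR-UAS-bla HEK293T cells treated with compounds for 16 hr at 37C.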

[11] = qHTS assay to identify small molecule antagonists of the TGF-beta/Smad signaling pathway - cell viability counter screen (AID 1346824); also: nearly all actives have a fitted effect of over 50% in size
How it was run: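 Cytotoxicity counter-screen run in the same wells as the beta-lactamase Smad reporter read: CellTiter-Glo luminescence after 30 min at room temperature. HEK 293T SBE-bla cells had 5 hr compound exposure at 37 C with TGF-beta1 (0.25 ng/mL stock).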

[12] = qHTS assay to identify small molecule agonists of the TGF-beta/Smad signaling pathway - cell viability counter screen (AID 1346829); also: top concentration of the series differs between compounds; nearly all actives have a fitted effect of over 45% in size
How it was run: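 Here the cytotoxicity of library compounds is measured in SBE-bla HEK 293T cells treated for 5 hr, using CellTiter-Glo added to wells already read for the beta-lactamase reporter.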

[13] = qHTS assay to identify small molecule agonists of the TGF-beta/Smad signaling pathway (AID 1346859; active = well fitted activation curve with a large enough effect in the signal ratio in the repeat runs, not every such curve was filed as active; the % refers to the signal ratio; also: series mostly up to about 77 µM)
How it was run: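 SBE-bla HEK 293T, 4,000 cells/well, plated o/n; cpd in DMSO, 5 hr, 37 C/5% CO2; B/G FRET substrate 2 hr RT; ex 405, em 460/530 nm.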

[14] = molecular target: Estrogen receptor (Homo sapiens) (UniProt P03372); assay: qHTS assay to identify small molecule agonists of the estrogen receptor alpha (ER-alpha) signaling pathway in the presence of an antagonist (AID 1259383; calls by dose curve; also: top concentration of the series differs between compounds; nearly all actives have a fitted effect of over 15% in size)
How it was run: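 Stably transfected VM7Luc4E2 reporter cells, kept 5 days in charcoal-stripped serum, received ICI-182,780 at 10.0nM final before compound addition. Following 22hr incubation at 37C and 5% CO2, luciferase signal was read by luminescence.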

[15] = qHTS assay to identify small molecule agonists or antagonists of the thyroid stimulating hormone receptor (TSHR) signaling pathway - wild type cell line counter screen (AID 1259384; calls by dose curve)
How it was run: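 Counter screen in untransfected Hek293: compounds (15-point titration, triplicate) plus phosphodiesterase inhibitor Ro20-1724 added after 18 h plating; 30 min RT. Intracellular cAMP via competitive d2/cryptate immunoassay, 1 h incubation.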

[16] = molecular target: Thyrotropin receptor (Homo sapiens) (UniProt P16473); assay: qHTS assay to identify small molecule antagonists of the thyroid stimulating hormone receptor (TSHR) signaling pathway (AID 1259385; calls by dose curve; also: nearly all actives have a fitted effect of over 20% in size; also: potency is read from the fitted curve at half-maximal effect)
How it was run: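 Antagonist mode: compound-treated TSHR-expressing HEK293 cells were stimulated with 1.5 ng/mL TSH (final) in presence of Ro20-1724 for 30 min at RT. HTRF cAMP detection after 1 h; each compound tested at 15 concentrations, triplicate.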

[17] = molecular target: Thyrotropin-releasing hormone receptor (Homo sapiens) (UniProt P34981); assay: qHTS assay to identify small molecule antagonists of the thyrotropin-releasing hormone receptor (TRHR) signaling pathway (AID 1346877; active = well fitted inhibition curve with a large enough effect in the repeat runs, not every such curve was filed as active; also: series mostly up to about 51 µM)
How it was run: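 Following an 18 h incubation at 37 °C and a 2 h calcium dye load, TRHR-HEK293 cells were exposed to compound (5 min, room temperature) and challenged with TRH, 1 nM final.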

[18] = qHTS assay to identify small molecule antagonists of the sonic hedgehog signaling (Shh) pathway (AID 1259369; calls by dose curve; also: nearly all actives have a fitted effect of over 45% in size; also: potency is read from the fitted curve at half-maximal effect)
How it was run: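 For antagonist detection, the reporter line received test compounds together with conditioned medium, incubated 24hr at 37 C, 5% CO2, then luminescence was recorded following 30min room-temperature luciferase reagent incubation.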

[19] = qHTS assay to identify small molecule antagonists of the estrogen receptor beta (ER-beta) signaling pathway - cell viability counter screen (AID 1259382); also: nearly all actives have a fitted effect of over 55% in size; also: potency is read from the fitted curve at half-maximal effect
How it was run: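 In this multiplexed counter screen, cells were seeded at 2,000 per well in medium with 2% charcoal-stripped FBS and incubated 6 hr before compound and 1nM final E2 were added. Sixteen hours later, ATP-based luminescence reported viability.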

Sequence of Estrogen receptor beta (Homo sapiens) (Q92731 whole entry, looked up): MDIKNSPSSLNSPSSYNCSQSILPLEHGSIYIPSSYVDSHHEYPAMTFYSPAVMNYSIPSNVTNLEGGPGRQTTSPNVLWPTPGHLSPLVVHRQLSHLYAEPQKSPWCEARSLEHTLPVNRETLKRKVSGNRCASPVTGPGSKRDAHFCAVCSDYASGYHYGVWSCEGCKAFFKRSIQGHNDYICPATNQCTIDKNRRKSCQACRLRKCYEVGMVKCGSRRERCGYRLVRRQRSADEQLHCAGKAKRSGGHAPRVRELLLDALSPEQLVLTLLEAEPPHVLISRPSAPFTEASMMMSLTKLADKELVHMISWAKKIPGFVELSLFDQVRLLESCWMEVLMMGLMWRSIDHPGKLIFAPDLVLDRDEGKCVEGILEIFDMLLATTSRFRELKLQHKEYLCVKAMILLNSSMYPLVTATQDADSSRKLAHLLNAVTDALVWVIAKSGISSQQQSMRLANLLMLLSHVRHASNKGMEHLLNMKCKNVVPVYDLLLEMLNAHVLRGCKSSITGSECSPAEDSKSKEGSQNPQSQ
Sequence of Estrogen receptor (Homo sapiens) (P03372 whole entry, looked up): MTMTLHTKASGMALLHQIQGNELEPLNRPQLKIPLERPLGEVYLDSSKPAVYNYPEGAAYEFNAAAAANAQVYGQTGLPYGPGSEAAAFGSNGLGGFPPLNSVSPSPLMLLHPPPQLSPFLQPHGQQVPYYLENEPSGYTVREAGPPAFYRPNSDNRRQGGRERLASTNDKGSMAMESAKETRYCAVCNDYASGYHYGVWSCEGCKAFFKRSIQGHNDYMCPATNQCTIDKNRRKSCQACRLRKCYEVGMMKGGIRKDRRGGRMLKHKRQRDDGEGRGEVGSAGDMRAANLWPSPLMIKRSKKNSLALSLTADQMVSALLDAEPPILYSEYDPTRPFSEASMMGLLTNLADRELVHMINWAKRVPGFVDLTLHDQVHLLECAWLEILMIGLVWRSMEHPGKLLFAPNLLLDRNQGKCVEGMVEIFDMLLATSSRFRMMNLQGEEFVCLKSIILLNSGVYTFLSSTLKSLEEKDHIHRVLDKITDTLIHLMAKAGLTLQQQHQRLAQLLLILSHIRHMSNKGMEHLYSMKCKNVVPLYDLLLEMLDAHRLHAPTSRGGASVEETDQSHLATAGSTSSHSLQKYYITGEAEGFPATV
Sequence of Thyrotropin-releasing hormone receptor (Homo sapiens) (P34981 whole entry, looked up): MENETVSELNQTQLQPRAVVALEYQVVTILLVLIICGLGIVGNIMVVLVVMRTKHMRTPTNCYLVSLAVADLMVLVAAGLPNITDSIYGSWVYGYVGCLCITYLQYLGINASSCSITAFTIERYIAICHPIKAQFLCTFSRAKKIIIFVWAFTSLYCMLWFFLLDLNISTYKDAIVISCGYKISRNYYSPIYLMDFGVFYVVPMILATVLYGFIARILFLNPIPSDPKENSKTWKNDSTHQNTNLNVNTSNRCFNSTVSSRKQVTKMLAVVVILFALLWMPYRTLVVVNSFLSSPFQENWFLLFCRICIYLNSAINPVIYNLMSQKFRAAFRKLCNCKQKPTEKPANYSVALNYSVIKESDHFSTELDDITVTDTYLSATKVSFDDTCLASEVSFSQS
Sequence of Thyrotropin receptor (Homo sapiens) (P16473 whole entry, looked up): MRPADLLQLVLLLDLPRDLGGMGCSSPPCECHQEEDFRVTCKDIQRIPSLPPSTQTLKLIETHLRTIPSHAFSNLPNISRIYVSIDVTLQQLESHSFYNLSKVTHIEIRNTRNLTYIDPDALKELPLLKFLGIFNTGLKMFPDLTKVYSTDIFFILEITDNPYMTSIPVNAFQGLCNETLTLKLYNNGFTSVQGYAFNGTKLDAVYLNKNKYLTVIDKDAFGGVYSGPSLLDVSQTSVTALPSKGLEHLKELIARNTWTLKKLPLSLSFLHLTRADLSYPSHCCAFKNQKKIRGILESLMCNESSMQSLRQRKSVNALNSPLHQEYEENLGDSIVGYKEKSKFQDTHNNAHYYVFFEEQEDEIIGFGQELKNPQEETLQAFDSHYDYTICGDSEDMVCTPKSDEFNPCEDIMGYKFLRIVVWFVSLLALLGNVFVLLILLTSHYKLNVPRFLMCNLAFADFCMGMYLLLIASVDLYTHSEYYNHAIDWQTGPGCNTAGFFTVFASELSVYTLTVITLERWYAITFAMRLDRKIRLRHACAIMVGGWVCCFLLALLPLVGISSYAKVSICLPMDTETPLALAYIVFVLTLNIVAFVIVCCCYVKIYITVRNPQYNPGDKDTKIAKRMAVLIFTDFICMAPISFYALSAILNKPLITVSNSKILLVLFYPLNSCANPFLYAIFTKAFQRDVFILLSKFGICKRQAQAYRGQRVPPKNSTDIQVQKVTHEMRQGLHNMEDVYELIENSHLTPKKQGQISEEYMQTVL
Sequence of Progesterone receptor (Homo sapiens) (P06401 whole entry, looked up): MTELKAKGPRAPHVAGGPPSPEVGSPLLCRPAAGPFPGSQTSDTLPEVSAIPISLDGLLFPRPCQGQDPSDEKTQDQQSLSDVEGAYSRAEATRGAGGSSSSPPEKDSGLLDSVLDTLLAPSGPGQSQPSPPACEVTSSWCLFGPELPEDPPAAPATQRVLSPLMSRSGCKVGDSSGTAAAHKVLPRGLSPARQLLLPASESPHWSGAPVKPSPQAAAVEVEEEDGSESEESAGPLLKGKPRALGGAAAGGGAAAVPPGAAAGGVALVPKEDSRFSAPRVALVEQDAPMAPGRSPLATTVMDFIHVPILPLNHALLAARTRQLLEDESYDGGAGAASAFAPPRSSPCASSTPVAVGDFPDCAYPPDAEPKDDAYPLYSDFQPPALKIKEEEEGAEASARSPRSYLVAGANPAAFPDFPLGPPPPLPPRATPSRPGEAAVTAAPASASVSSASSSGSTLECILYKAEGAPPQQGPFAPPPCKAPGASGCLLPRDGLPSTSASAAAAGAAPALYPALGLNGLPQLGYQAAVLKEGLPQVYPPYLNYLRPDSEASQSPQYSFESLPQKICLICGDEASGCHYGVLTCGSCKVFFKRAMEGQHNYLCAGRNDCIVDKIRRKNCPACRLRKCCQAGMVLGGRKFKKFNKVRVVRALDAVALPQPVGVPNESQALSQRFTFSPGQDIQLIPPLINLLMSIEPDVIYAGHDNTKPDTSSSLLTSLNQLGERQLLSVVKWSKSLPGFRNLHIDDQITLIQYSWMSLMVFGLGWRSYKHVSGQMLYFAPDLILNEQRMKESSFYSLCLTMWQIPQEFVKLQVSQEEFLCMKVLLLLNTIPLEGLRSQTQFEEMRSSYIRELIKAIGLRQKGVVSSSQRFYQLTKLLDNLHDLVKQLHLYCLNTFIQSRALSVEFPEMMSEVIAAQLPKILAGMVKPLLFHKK

SMILES | Potency [1] | Potency [2] | Potency [3] | Potency [4] | Potency [5] | Potency [6] | Potency [7] | Potency [8] | Potency [9] | Potency [10] | Potency [11] | Potency [12] | Potency [13] | Potency [14] | outcome [15] | Potency [16] | outcome [17] | Potency [18] | Potency [19]
CN(C(=O)CN(CCO)CC(=O)N(C)C(C)(C)Cc1ccccc1)C(C)(C)Cc1ccccc1 | inactive | inactive | inactive | inactive | inactive | inactive | inactive | inactive | inactive | inactive | inactive | inactive | inactive |  |  |  |  |  | 
CCCC(C(=O)OCCN(CC)CC)(c1ccccc1)c1ccccc1 | inactive | inactive | inactive |  | 29.8 µM (active) |  | inactive |  | inactive |  | inactive | inactive | inactive | inactive | inactive | inactive | inactive |  | 
Nc1nc2ccc([N+](=O)[O-])cc2s1 | inactive |  |  |  |  |  |  |  |  |  | inactive |  | inactive |  | inactive |  | inactive | 48.6 µM (active) | 
COc1ccccc1N1CCN(CC(O)COc2cccc3ccccc23)CC1 (centres undefined) | inactive | inactive | 23.7 µM (active) | inactive | 5.96 µM (active) |  | inactive |  |  |  | inactive | inactive | inactive |  | inactive | inactive |  |  | 5.96 µM (active)
CC(=O)c1ccc([N+](=O)[O-])cc1 | inactive | inactive | inactive | inactive | inactive |  | inactive |  | inactive | inactive | inactive | inactive | inactive |  | inactive | inactive |  |  | inactive
CC(CCC(=O)O)C(=O)O (centres undefined) | inactive | inactive | inactive | inactive | inactive |  | inactive | inactive | inactive | inactive | inactive | inactive | inactive |  | inactive | inactive |  |  | inactive
CC[N+](CC)(CCNC(=O)C(=O)NCC[N+](CC)(CC)Cc1ccccc1Cl)Cc1ccccc1Cl | inactive | inactive | inactive | inactive | inactive |  | inactive | inactive | inactive | inactive | inactive | inactive | inactive | inactive |  |  | inactive |  | inactive
C=Cc1ccc(S(=O)(=O)O)cc1 | inactive | inactive | inactive | inactive | inactive | inactive | inactive |  | inactive | inactive | inactive | inactive | inactive | inactive | inactive | 17.2 µM (active) | inactive |  | 
O=[N+]([O-])c1ccc(Nc2ccc(Nc3ccccc3)c(S(=O)(=O)O)c2)c([N+](=O)[O-])c1 | inactive |  |  |  | inactive |  | inactive |  | inactive | inactive | inactive | inactive | inactive |  | inactive |  |  | inactive | 
